Hits are enriched below; roughly 4.2% of the tested compounds scored in any of these assays.
USP28 inh: blocks human USP28 ubiquitin-rhodamine cleavage; inhibition, % at 25 µM; purified USP28, Ub-rhodamine cleavage fluorescence, 30 min; actives 3% (n = 47,000)
USP7 block: inhibitors of human USP7 deubiquitinase. Q93009. purified USP7, Ub-rhodamine cleavage fluorescence. inhibition, % at 20 µM. actives 0.3% (n = 47,000). AID 1645854
USP10 inh: human USP10 deubiquitinase inhibition; purified USP10, Ub-rhodamine fluorescence, 60 min; inhibition, % at 20 µM; actives 1.1% (n = 47,000)
UCHL1 block: inhibitors of human UCHL1 deubiquitinase; P09936; purified UCHL1, Ub-rhodamine cleavage fluorescence; inhibition, % at 20 µM; actives 0.2% (n = 47,000); AID 1645859
OTUD3 block: blocks human OTUD3 ubiquitin-rhodamine cleavage; Q5T2D3; AID 1645858; actives 0.7% (n = 47,000); inhibition, % at 25 µM; purified OTUD3, Ub-rhodamine fluorescence, 2 h
Target sequence (Q5T2D3 whole entry, looked up): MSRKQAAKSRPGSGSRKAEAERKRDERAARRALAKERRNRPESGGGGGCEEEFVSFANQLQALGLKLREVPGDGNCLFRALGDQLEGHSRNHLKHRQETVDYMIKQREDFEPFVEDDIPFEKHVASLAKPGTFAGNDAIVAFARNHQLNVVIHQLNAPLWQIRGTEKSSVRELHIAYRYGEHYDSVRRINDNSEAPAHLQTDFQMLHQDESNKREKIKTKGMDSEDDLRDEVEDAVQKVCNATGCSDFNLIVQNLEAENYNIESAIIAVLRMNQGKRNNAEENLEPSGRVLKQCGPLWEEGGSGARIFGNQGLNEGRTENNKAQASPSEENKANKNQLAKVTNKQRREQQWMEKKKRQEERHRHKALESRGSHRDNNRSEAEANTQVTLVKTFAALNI
A number is an active result; – = inactive; · = no result given. No stated cut-off is given here; in the data, active means inhibition above about 30%; inactive means the rest.

SMILES	USP28 inh	USP7 block	USP10 inh	UCHL1 block	OTUD3 block
COc1ccc2c(c1)C(=O)C/C(=C\c1ccc(Cl)cc1)C2	–	–	–	–	–
O=C(c1cc(C2CC2)on1)N1CCc2ccccc2C1	–	–	–	–	–
CCCc1nc2sc3c(NCCN4CCOCC4)ncnc3c2c2c1CCC2	80.5	–	–	–	–
COc1ccc(N(C)S(=O)(=O)c2cccc(C(=O)OCC(=O)N(Cc3ccccc3)C(C)C)c2)cc1	–	–	–	–	–
O=C(Nc1cc(F)ccc1F)c1ccn(COc2ccc(F)c(Cl)c2)n1	–	–	–	–	–
O=C(c1ccc2occc2c1)N1CCC(S(=O)(=O)c2ccc(-c3ccco3)cc2)CC1	–	51.7	32.9	51.8	–
CC(=O)N1CCOc2cc(S(=O)(=O)N3CCCC3c3cc(C(C)C)on3)ccc21 (stereo not given)	40.4	–	–	–	–
Cc1cc(C2CCCN2S(=O)(=O)c2ccc3c(c2)OCCO3)no1 (stereo not given)	–	–	–	–	–
Cn1nccc1C(=O)N1CCCCC1c1ncc(Cc2ccc(Cl)cc2)o1 (stereo not given)	–	–	–	–	35
COc1ccc(CNc2ccc(C(=O)OCc3ccccc3F)cc2S(=O)(=O)Nc2cccc(OC)c2)cc1	–	–	32.6	–	–
CCC(=O)Nc1nc2cc(NC(=O)c3ccccc3C)ccc2s1	–	–	–	–	–
COc1ccc(C(=O)/C=C\c2cn(CCC(=O)O)nc2-c2ccc(OC)c(OC)c2)cc1	–	–	–	–	–
CC(C)Cc1nc2sc3c(NCCN4CCOCC4)ncnc3c2c2c1CCC2	82.2	–	–	–	–
Cc1ccc(N2CC(c3nnc(NC(=O)CCc4ccccc4)s3)CC2=O)cc1 (stereo not given)	–	–	–	–	–
O=C(Nc1ccccc1Br)c1ccn(COc2ccccc2F)n1	–	–	–	–	–
O=C1N(Cc2cccc(Cl)c2)CCN1c1ccc2c(c1)CCC2	60.8	–	–	–	–
CCn1c(Cn2cccn2)nc2cc(NC(=O)C3CCCCC3)ccc21	37.6	–	–	–	–
Cn1c(=O)c2c(nc3n(CCO)c(-c4ccc(Cl)cc4)cn23)n(C)c1=O	–	–	–	–	–
Cc1cc(C)c(NC(=O)Cn2c(=O)n(Cc3ccccc3)c(=O)c3nn(C)cc32)c(C)c1	64	–	–	–	44
NC(=O)c1cc2ccccc2nc1C1CCN(C(=O)Cc2ccc(F)cc2)CC1	–	–	–	–	–
O=C(c1cnco1)N1CCCCC1c1ncc(Cc2ccc(Cl)cc2)o1 (stereo not given)	–	–	–	–	–
O=C1N(Cc2cccc(Cl)c2)CCN1c1ccc(F)cc1F	47.8	–	–	–	–
Cc1nc(-c2cccc(N3CC(C(=O)Nc4ccccc4C)CC3=O)c2)no1 (stereo not given)	–	–	–	–	–
O=C1C[C@@H](O)[C@H](O)[C@@]23O[C@@]12C1(Oc2cccc4cccc(c24)O1)[C@@H]1O[C@@H]1[C@@H]3O	46	–	–	–	33
O=C(COc1ccc(C2CCCCC2)cc1)Nc1ccc(-c2nn3cnnc3s2)cc1	45	–	35	–	46
SMILES	USP28 inh	USP7 block	USP10 inh	UCHL1 block	OTUD3 block
O=C(O)c1nccnc1C(=O)N1CCc2ccccc2C1	46	–	–	–	–
CCn1c(Cn2cccn2)nc2cc(NC(=O)C(C)C)ccc21	–	–	–	–	–
O=C(Cc1ccc(-n2c(=O)c3sccc3n(Cc3ccc(F)cc3)c2=O)cc1)NCCc1ccccc1	·	–	37	–	–
CCn1c(CNc2ccc(C)cc2)nnc1SCC(=O)Nc1ccc(C(=O)OC)cc1	42	–	–	–	–
O=C1C(O)=C(c2ccc(O)cc2)C(=O)C(O)=C1c1ccccc1	–	–	–	–	33
CCn1cc2c(n1)c(=O)n(Cc1ccccc1)c(=O)n2CC(=O)Nc1ccc(C)cc1C	–	30	30	–	–
COc1ccc(-c2nn(-c3ccccc3)cc2/C=C/C(=O)Nc2ccc(C(C)=O)cc2)cc1OC	48	–	–	–	47
Nc1c(C(=O)Nc2ccc3c(c2)OCO3)sc2nc(-c3cccnc3)ccc12	32.9	–	–	–	–
Cc1cc(NC(=O)c2[nH]nc3c2CCc2ccccc2-3)no1	–	–	–	–	–
O=C(Nc1ccc(N2CCOCC2)cc1)C(Cc1ccccc1)NS(=O)(=O)c1ccc2c(c1)OCCO2 (stereo not given)	37	–	–	–	–
CCCCN1Cc2sc(NC(=O)Nc3ccccc3F)nc2C1=O	–	–	–	–	–
CC(C)c1ccc(N2CCN(Cc3ccc(F)cc3F)C2=O)cc1	–	–	–	–	–
COc1cc(CCC(=O)N(C)C(c2ccccc2)c2ccccc2)cc(OC)c1OC	–	–	–	–	–
COc1ccc2c(c1)CCc1c-2n[nH]c1C(=O)Nc1cc(C)on1	34	–	–	–	–
CNc1cc(C)nc(C2CN(C(=O)c3ccc(C)n(C)c3=O)CCO2)c1 (stereo not given)	–	–	–	–	–
O=S(=O)(Nc1ccccc1Cc1ccccc1)c1ccc(F)cc1	–	–	–	–	–
O=C(c1ccc(-n2cccn2)nc1)N1CCSCC1	–	–	–	–	–
CCCOc1ccc(/C=N/NC(=O)c2cc(-c3ccccc3OC)nc3ccccc23)cc1	–	–	–	–	–
CCn1c(CNc2ccc(C)cc2)nnc1SCC(=O)Nc1ccccc1F	–	–	–	–	–
O=C(NCc1ccccc1)C(Cc1ccccc1)NS(=O)(=O)c1ccc2c(c1)OCCO2 (stereo not given)	56	–	–	–	–
Cn1c(=O)c2c(nc(CN3CCN(Cc4ccccc4)CC3)n2CCN2CCOCC2)n(C)c1=O	–	–	–	–	–
CCc1noc(-c2ccn3c(CC(=O)Nc4ccccc4C)nnc3c2)n1	–	–	–	–	–
CCS(=O)(=O)c1ccccc1C(=O)Nc1ccc2sc(C)nc2c1	54.7	–	–	–	–
Cc1ccc(-n2ccn3c(CCC(=O)NCc4ccc(F)cc4)nnc3c2=O)cc1C	–	–	–	–	–
O=C(c1cc2ccccc2o1)N1CC=C(c2ccccc2)CC1	34	–	–	–	32
SMILES	USP28 inh	USP7 block	USP10 inh	UCHL1 block	OTUD3 block
CCOC(=O)N1CCN(Cc2nnnn2-c2cccc(F)c2)CC1	–	–	–	–	–
CCCCNC(=O)CSc1nnc(-c2cc3ccccc3n2C)o1	–	–	–	–	31.1
CCOc1ccccc1NC(=O)COC(=O)C(c1ccccc1)c1ccccc1	–	–	–	–	34
Cc1cc(Br)c(C(C)C)c(Br)c1OC(=O)c1ccco1	47.8	–	–	–	–
Cc1ccc(NC(=O)c2nnn(CC(=O)Nc3cccc(C)c3C)c2N)cc1C	–	–	36	–	–
Cn1c(-c2c(N)n(Cc3ccc(Cl)cc3)c3nc4ccccc4nc23)nc2ccccc21	–	–	–	–	–

Source: PubChem BioAssay (Buhrlage Lab, Dana-Farber Cancer Institute and Novartis Institutes for BioMedical Research (Cambridge, Mass))
